Source: PubChem BioAssay (NCATS)
Records with an inconclusive call do not appear. The source made the active and inactive calls. The call rests on the fitted dose curve; in most records, active means well fitted cell-killing curve with a large enough effect; inconclusive means small, poorly fitted or top-dose-only effect; inactive means flat fitted curve, though single readings scatter.

Experiment: Cell Viability - LYMP2-014 (AID 983);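 further: plate controls were DMSO only for no effect and 92 µM tetraoctylammonium bromide for full effect; nearly all actives have a fitted effect of over 50% in size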
Details: LYMP2-014 lymphoblastoid cells, viability qHTS; series mostly up to 92.2 µM; activity change, negative = cytotoxicity: at the top concentration
Source text: NIH Chemical Genomics Center [NCGC]
NIH Molecular Libraries Screening Centers Network [MLSCN]
National Institutes of Environmental Health Sciences [NIEHS]
National Toxicology Program [NTP]
We have developed a 1536-well cell-based assay for quantitative high throughput screening (qHTS) against a number of cell lines to determine in vitro cytotoxicity of small molecules. This particular assay uses a human lymphoblastoid cell line (LYMP2-014) purchased from Coriell Institute for Medical Research.
NCGC Assay Protocol Summary:
The CellTiter-Glo luminescent cell viability assay (Promega) is a homogeneous method to measure the number of viable cells in culture. The end point readout of this assay is based on quantitation of intracellular ATP, an indicator of metabolic activity, using the luciferase reaction. Luciferase catalyzes the oxidation of beetle Luciferin to oxyluciferin and light in the presence of ATP. The luminescent signal is proportional to amount of ATP present.
Using the CellTiter-Glo luminescent cell viability assay, the amount of cellular ATP was measured in the lymphoblastoid cell line with complete culture medium following compound treatment for 24 hours. The assay was performed in opaque white Kalypsys 1536-well plates. In the screen, tetraoctylammonium bromide was used as positive control. Library compounds were measured for their ability to cause acute toxicity in the cell line, as reflected by a decrease in intracellular ATP levels, in a concentration-dependent manner. […] AC50 values were determined from concentration-response data modeled with the standard Hill equation.
qHTS protocol for CellTiter Glo lymphoblastoid cellular assay
[Step] [Parameter] [Value] [Description]
1. Reagent; 5 uL; 2500 lymphoblastoid cells/well
2. Time; 5 hr; 37 C incubation
4. Controls; 23 nL; Tetraoctylammonium bromide 6.4pM to 92 uM
5. Time; 24 hr; 37 C incubation
6. Reagent; 5 uL; CellTiter Glo reagent
7. Time; 30 min; Room Temperature
8. Detection; Luminescence; Viewlux plate reader
Keywords: cell viability, cytotoxicity, lymphoblastoid cell line, luminescence, NTPHTS, NTPHTS_NCGC, NIEHS, DSSTox, MLSMR, MLSCN, NIH Roadmap, qHTS, NCGC

| SMILES | activity change, negative = cytotoxicity |
| --- | --- |
| Nn1cnnc1 | -6.77% (inactive) |
| Nc1ccc(Oc2ccc(N)cc2)cc1 | -3.83% (inactive) |
| O=C(Cl)OCc1ccccc1 | -7.61% (inactive) |
| Oc1ccc(Cl)c(Cl)c1Cl | -0.925% (inactive) |
| CCOP(=O)(OCC)OCC | -12.7% (inactive) |
| Nc1ccc(Cc2ccc(N)cc2)cc1 | -26.4% (inactive) |
| C=CCBr | -1.34% (inactive) |
| CNC(=O)O/N=C/C(C)(C)S(C)=O (stereo not given) | 0.898% (inactive) |
| Cc1cc(Cl)ccc1O | -6.8% (inactive) |
| Cc1ccc(N)cc1C | -0.648% (inactive) |
| Nc1cc(Cl)cc(Cl)c1 | -0.737% (inactive) |
| ClCC(Br)CBr (stereo not given) | 2.02% (inactive) |
| S=C1NCCN1 | 0.923% (inactive) |
| CC(C)[C@]12CC(=O)[C@H](C)[C@H]1C2 | -9.79% (inactive) |
| CCCCCCCCCCCOC(=O)c1ccccc1C(=O)OCCCCCCCCCCC | 5.37% (inactive) |
| CCOC(=O)C1OC1(C)c1ccccc1 (stereo not given) | -6.04% (inactive) |
| CC(C)(OOC(C)(C)c1ccccc1)c1ccccc1 | -13.4% (inactive) |
| O=[N+]([O-])CCO | 1.65% (inactive) |
| N#CCc1ccccc1 | -4.63% (inactive) |
| CCOS(C)(=O)=O | -3.18% (inactive) |

| SMILES | activity change, negative = cytotoxicity |
| --- | --- |
| COC(=O)c1ccccc1N | -2.33% (inactive) |
| Cc1ccc2c(C)cccc2c1 | -0.447% (inactive) |
| O=C(Cl)c1ccccc1F | 5.78% (inactive) |
| Clc1ccc(C(c2ccccc2Cl)C(Cl)(Cl)Cl)cc1 (stereo not given) | -6.01% (inactive) |
| CN(C)C(=O)Cl | -7.16% (inactive) |
| Cl/C=C\Cl | -6.32% (inactive) |
| c1ccc(OCC2CO2)cc1 (stereo not given) | 1.61% (inactive) |
| O=[N+]([O-])c1ccc(Cl)c(Cl)c1Cl | -9.58% (inactive) |
| CCCCOCC1CO1 (stereo not given) | -2% (inactive) |
| OCC(Cl)CCl (stereo not given) | -3.73% (inactive) |
| CC(Cl)CCl (stereo not given) | -2.87% (inactive) |
| [O-][Cl+]O | -1.4% (inactive) |
| CCBr | 6.08% (inactive) |
| C=COC(C)=O | 2.31% (inactive) |
| Nc1ccc2ccccc2c1 | -2.65% (inactive) |
| Nc1ccc([N+](=O)[O-])cc1[N+](=O)[O-] | -9.71% (inactive) |
| CC(C)CC(C)N (stereo not given) | -8.24% (inactive) |
| CCN(CC)N=O | -0.759% (inactive) |
| O=[N+]([O-])c1ccccc1CCl | -16.1% (inactive) |
| C=CC(=O)OCC(CC)CCCC (stereo not given) | -7.28% (inactive) |
